Screens from PubChem BioAssay.
Compounds with a hit are over-represented: about 18% of the library has one in this group of screens.
IL1B secr inh – inhibitors of inflammasome signaling (IL-1 beta secretion) | THP-1 LPS/ATP IL-1B secretion, AlphaLISA, 16 h; active compounds read low | activity change, % at 57.5 µM | AID 743279 | 4.7% of 360,000 active; in the data active = activity change below about -50%; inconclusive = mostly about -30% to -49%; also: % is scaled to controls: 0 for no effect and ±100 for the full control effect
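Secreted IL-1B measured by AlphaLISA bead assay after 16 h compound exposure of THP-1 cells; compounds (final up to 57.5 uM) added 1 h before LPS (250 ng/mL) and ATP (1.25 mM) stimulation; lower signal means less secretion.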
DT40 TDP1 CPT – DT40-hTDP1 cell growth loss with CPT | AID 686979 | chicken DT40 Tdp1-/-;hTDP1 cells + 20 nM CPT, ATP luminescence, 48 h | Potency, µM (doses to about 46.2 µM), without a hit: at the top dose activity change, negative = growth inhibition, hits mostly inhibitors | 12% of 420,000 active; also: potency is read from the fitted curve at half-maximal effect; % is scaled to controls: 0 for no effect and ±100 for the full control effect; nearly all actives have a fitted effect of over 55% in size
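Chicken DT40 Tdp1-/- cells stably complemented with human TDP1 were seeded at 400 cells/well in medium containing 20 nM camptothecin, exposed to pin-transferred compounds, and grown at 37 °C for at least 48 hr. Viability was read as ATP luminescence.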
HepG2 tox – HepG2 cytotoxicity, counter-screen for TGF-b inhibitors; AID 588856; 0.76% of 410,000 active; HepG2 CAGA-GFP viability, ATP luminescence, 18 h; Potency, µM (series often up to 46.1 µM), for the others: at the top dose activity change, negative = cytotoxicity, hits mostly cytotoxic; also: potency is read from the fitted curve at half-maximal effect
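HepG2 CAGA-GFP cells (1000/well, DMEM with 1% FBS) received compound, then TGF-beta at 500 pg/mL final, and were incubated 18 hours at 37 degrees C. Viability was read by CellTiter-Glo luminescence. Media-only wells were set as complete cell-killing and DMSO as no toxicity.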
TDP1 inh – TDP1 (human) enzyme inhibition; Q9NUW8; recombinant TDP1, AlphaScreen DNA substrate cleavage; Potency, µM (top dose mostly 130 µM), without a hit: top-dose activity change, negative = inhibition, hits mostly inhibitors; 0.28% of 350,000 active; AID 485290; also: potency is read from the fitted curve at half-maximal effect; % is scaled to controls: 0 for no effect and ±100 for the full control effect; nearly all actives have a fitted effect of over 40% in size
Target sequence (Q9NUW8 whole entry, looked up): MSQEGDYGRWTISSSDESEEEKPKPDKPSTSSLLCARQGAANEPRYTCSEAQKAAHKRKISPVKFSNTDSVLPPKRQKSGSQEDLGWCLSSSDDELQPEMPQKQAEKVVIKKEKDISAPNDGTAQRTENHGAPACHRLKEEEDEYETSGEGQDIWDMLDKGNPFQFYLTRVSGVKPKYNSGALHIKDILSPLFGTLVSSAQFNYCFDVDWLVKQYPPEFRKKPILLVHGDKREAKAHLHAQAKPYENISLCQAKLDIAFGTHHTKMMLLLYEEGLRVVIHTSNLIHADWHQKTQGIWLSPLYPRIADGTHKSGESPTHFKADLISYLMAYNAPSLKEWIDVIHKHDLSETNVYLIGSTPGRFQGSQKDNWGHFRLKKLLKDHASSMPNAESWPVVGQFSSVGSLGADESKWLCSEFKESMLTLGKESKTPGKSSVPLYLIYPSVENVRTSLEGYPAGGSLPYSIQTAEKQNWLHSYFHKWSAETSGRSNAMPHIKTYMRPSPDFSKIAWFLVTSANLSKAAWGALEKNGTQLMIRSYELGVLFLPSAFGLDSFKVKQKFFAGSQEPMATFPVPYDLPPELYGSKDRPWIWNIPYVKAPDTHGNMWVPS
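Recombinant human Tdp1 (E. coli-expressed, 1 nM final) preincubated with compounds 15 min at room temperature, then 5'-biotin/3'-phosphotyrosine-FITC DNA substrate (15 nM final) added for 5 min. AlphaScreen beads (10 ug/ml final) added 10 min; cleavage lowers signal.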
DT40 TDP1 no CPT – qHTS for Inhibitors of human tyrosyl-DNA phosphodiesterase 1 (TDP1): qHTS in cells in absence of CPT | Potency, µM (series often up to 46.2 µM), for the others: top-dose activity change, negative = growth inhibition, actives largely listed as inhibitors | DT40 Tdp1-/- hTDP1 cells, no CPT, ATP luminescence, 48 h | 15% of 420,000 active; also: potency is read from the fitted curve at half-maximal effect; % is scaled to controls: 0 for no effect and ±100 for the full control effect; nearly all actives have a fitted effect of over 55% in size
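Growth kinetics read by CellTiter-Glo luminescence after ≥48 hr at 37 °C. Cells: DT40 Tdp1-/- stably carrying human TDP1, 400 per well, compound exposure in the absence of CPT (DMSO vehicle).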
TGFb SMAD3 inh – inhibitors of TGF-b signaling; HepG2 CAGA-GFP TGF-b/SMAD3 reporter, GFP fluorescence, 18 h; TGF-beta stimulated, 500 pg/mL final; Potency, µM (titrated, usually from 46.1 µM), inactives show at the highest dose activity, negative = inhibition, most hits filed as inhibitors; 1.2% of 410,000 active; also: potency is read from the fitted curve at half-maximal effect; % is scaled to controls: 0 for no effect and ±100 for the full control effect; nearly all actives have a fitted effect of over 65% in size
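Inhibition of TGF-beta-driven CAGA-GFP reporter expression in HEPG2 cells is measured by cellular GFP fluorescence after 18 h stimulation with 500 pg/mL recombinant TGF-beta in 1% FBS medium at 37 degrees C.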
Active calls of the source: *; ? = inconclusive; . = no result given; [ ] = another dose, or the depositor's remark. Unless noted, calls follow the shape of the dose curve; as a rule, active = well fitted curve in the direction sought with a large enough effect; inconclusive = small, poorly fitted or top-dose-only effect, or another doubt; inactive = no such curve, though single readings can be large; an effect the other way counts as inactive or inconclusive.

SMILES | IL1B secr inh | DT40 TDP1 CPT | HepG2 tox | TDP1 inh | DT40 TDP1 no CPT | TGFb SMAD3 inh
Cc1oc(-c2cccc(Cl)c2)nc1CN1CCCC(C(=O)NCc2ccc(F)cc2)C1 (configuration not stated) | . | 5.8µM* | -21.1% | -1.2% | 5.8µM* | ?
O=[N+]([O-])c1ccc2nc[nH]c2c1 | -10.3 | 0.0% | -3.3% | 12.7% | -20.1% | 7.9%
Cc1ccc2c(c1[N+](=O)[O-])C(=O)c1ccccc1C2=O | . | . | . | 5.4% | . | .
COC(=O)C1=C(C)NC(C)=C(C(=O)OC(C)C)[C@H]1c1cccc2nonc12 | . | . | . | 10.8%[21 µM] | . | .
Cc1cc(C)cc(NC(=O)CCn2c(=S)[nH]c3ccccc3c2=O)c1 | -17.8 | -27.3% | -0.1% | 0.0% | -18.5% | 4.3%
COc1ccccc1NC(=O)CSc1ccc(-c2ccc(-n3ccnc3)cc2)nn1 | -12.5 | 20.6µM* | -2.8% | . | 13µM* | -0.1%
Cn1cnc(S(=O)(=O)N2CCN(C(c3ccccc3)c3ccccc3)CC2)c1 | 13.3 | -24.4% | -73.5% | 0.5% | ? | -4.8%
CC(=O)c1ccc(NC(=O)CCCSc2nc(-c3ccco3)cc(C(F)(F)F)n2)cc1 | . | 23.1µM* | -11.6% | 2.1% | 16.4µM* | ?
COc1ccc(NC(=S)NC(=O)c2ccc3c(c2)OCCO3)cc1 | -14.7 | ? | -16.6% | 4.3% | 18.4µM* | -13.5%
CC1(C)CC1C(=O)N/C(=C/CCCCSCC(N)C(=O)O)C(=O)O (configuration not stated) | . | . | . | 9.5% | . | .
O=C(Nc1ccc2c(c1)CCC2)Nc1ccccc1F | . | ? | -15.0% | 0.0% | ? | -1.7%
Clc1cccc(CNCC2CCCO2)c1Cl (configuration not stated) | 10.3 | -6.4% | -11.1% | 4.3% | 7.5% | 18.3%
COc1cccc(Nc2nnc(SCC(=O)Nc3sccc3C(N)=O)s2)c1 | -4.4 | 13µM* | -16.5% | . | 8.2µM* | -16.6%
COc1ccc(C(=O)NN/C=C/C(=O)c2ccc(Br)cc2)cc1 | 69.3 | 23.1µM* | -29.1% | . | ? | ?
O=C(CCN1CCC(c2ccccc2)C1)c1cccs1 (configuration not stated) | -15.4 | 1.84µM* | -61.0% | 4.0% | 2.59µM* | ?
CCCn1c(NC(=O)C2CCN(C(=O)c3ccc(F)cc3)CC2)nc2ccccc21 | 0.0 | 18.4µM* | -69.1% | 3.6% | ? | ?
CSc1nn(CC(=O)Nc2ccccc2F)c(N)c1S(=O)(=O)c1ccccc1 | . | -24.6% | -23.1% | 0.0% | -26.6% | -5.9%
COCCNC(=O)c1cc(S(=O)(=O)N(C)C2CCCCC2)ccc1Cl | 34.1 | -27.6% | 3.2% | . | -29.7% | -3.0%
OC(CNC1CCCCCC1)COc1cccc2ccccc12 (configuration not stated) | -105.3* | 16.4µM* | -96.7% | . | 13µM* | ?
Cc1cccc(OCCCC(=O)NNC(=O)c2ccccn2)c1 | 88.8 | 6.51µM* | -21.6% | 2.1% | 7.31µM* | ?
C[C@@H](CN1C2=NC[C@H](C)N2C[C@H]1Cc1ccc(O)cc1)NC(=O)CCC1CCCCC1 | -17.2 | 11.6µM* | 8.1% | -1.3% | 13µM* | 0.5%
